# Results published in PubChem BioAssay AID430 (Sanford-Burnham Center for Chemical Genomics, 2006).
# Hit rate of the full screen: of about 63,000 compounds, about 1,100 (1.7%) were called active. This excerpt belongs to a sample that is enriched for actives. Entries with a potency or affinity are not part of this list. Unmarked numbers belong to inactive results. Cut-off read from the data, not from the text of the source: active = cytotoxicity above about 50%; inactive = the rest.
# Experiment: cytotoxicity in HPDE-C7 cells, cell-based, fluorescence, HTS (AID 430);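 note: cells exposed to compound for 48 hours before viability readout; 0% = vehicle and 100% = reference cytotoxic drug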
# Conditions: HPDE-C7 pancreatic duct cells viability, at 10 µM, hits give high values
row,Structure (SMILES),cytotoxicity
1,COc1cc(C(=O)Nc2ccc(NC(=O)c3ccco3)nc2)cc(OC)c1OC,-2.5%
2,Cc1ccc(C(=O)CSC2=C(C#N)C(c3ccco3)C3=C(CCCC3=O)N2)cc1 (stereo unspecified),76.5% (active)
3,NC(=O)c1ccsc1NC(=O)COC(=O)c1ccccc1NCc1ccco1,0.6%
4,CCCCP(=O)(CCCC)Cc1ccccc1O,-0.6%
5,O=C(Nc1nnc(C2CCCCC2)s1)c1ccc(Br)s1,7%
6,CCc1ccc(-c2nc(CN3CCC(C(=O)N4CCN(c5ccccc5)CC4)CC3)c(C)o2)cc1,66% (active)
7,COc1ccccc1NC(=O)C(O)C(O)C(=O)Nc1ccccc1OC (stereo unspecified),6.7%
8,COc1ccc(NC(=O)N2CCCC2)cc1OC,-16.9%
9,COc1ccccc1CC(=O)N1CCN(c2cccc(C(F)(F)F)c2)CC1,-10.2%
10,Cc1[nH]c(=O)[nH]c(=O)c1NS(=O)(=O)c1ccc2c(c1)CCCC2,10.1%
11,CC1(C)Cc2noc(N)c2C(C)(C)N1OC(=O)c1ccccc1,-5.7%
12,Cc1cc2c(c(=O)o1)C1(C(=O)N(C)c3ccccc31)C(C#N)=C(N)O2 (stereo unspecified),-8.3%
13,COc1ccccc1OCc1nc2c3c(-c4ccccc4)c(-c4ccccc4)oc3ncn2n1,7.7%
14,O=C(Nc1ccc(Nc2ccccc2)cc1)c1ccc(Br)o1,76.8% (active)
15,CCOC(=O)c1cnn(-c2ncnc3c2oc2ccccc23)c1N,-2.5%
16,O=C(OCC(=O)N1CCN(C(=O)COC(=O)c2ccncc2)CC1)c1ccncc1,-7.9%

row,Structure (SMILES),cytotoxicity
1,Cc1ccccc1N=C1NC(=O)CS1,-24.1%
2,CSc1nc(SCC(=O)NCc2ccco2)c2c3c(sc2n1)COC(C)(C)C3,51% (active)
3,CCC(=O)Nc1c(C#N)c2nc3ccccc3nc2n1-c1ccccc1C,2.9%
4,c1ccc(OCc2nn3c(Cn4nnc5ccccc54)nnc3s2)cc1,-15.5%
5,CCC(=O)N1CCc2cc(S(=O)(=O)NCCN3CCC(C)CC3)ccc21,-1.8%
6,CCC(C)NCC(O)COCc1ccc(Cl)cc1 (stereo unspecified),9.9%
7,COc1ccc(Cn2nnnc2CN2CCC(c3nc4ccccc4s3)CC2)cc1,-9.8%
8,CCSc1nc(N)c2c3c(sc2n1)CN(C)CC3,-22%
9,Cc1nc(NCCNC(=O)c2ccco2)c2c(C)c(C)sc2n1,-13.6%
10,COc1ccc(N2CC(O)=C(c3nc4ccccc4s3)C2=N)c(OC)c1,20.6%
11,CC(C)C[C@H](NC(=O)OC(C)(C)C)c1nnc(SCc2cccc(F)c2)o1,-12%
12,Cc1c(C(=O)NCCC2=CCCCC2)oc2ccc(S(=O)(=O)N3CCOCC3)cc12,52.5% (active)
13,CCCc1cc(=O)oc2cc(C)cc(OC(=O)c3ccco3)c12,11.7%
14,CCN(CC)C(c1ccc(C)cc1)c1nnnn1C1CCCCC1 (stereo unspecified),-25.4%
15,COc1ccc(S(=O)(=O)n2nc(-c3cc(OC)c(OC)c(OC)c3)cc2N)cc1OC,-3.7%
